Compounds without any hit were thinned out: in the full panel of roughly 83,000, 20% have a hit.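 Plates (96-well) were seeded with cells, treated with compound at one concentration, and incubated for 48 hours before percent growth was determined.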 A number with no mark means an inactive call. Activity calls are given as the source filed them. The calls were made as follows: active = growth percent below 10; inactive = the rest.

The experiment relates to KM12 colon. The experiment in a line: NCI-60 one-dose screen, 48 h (100 = growth as untreated, 0 = no growth, -100 = all killed). The settings on record: 10 µM unless noted.
Consider `CCOC(=O)C(C#N)C1CCCCC1` (configuration not stated), for which the growth was 107%. Then `Cc1nc2nc(N)nc(N)c2nc1C`, with 102%. Then `Cc1cc2cc3cc(C)c(N(C)C)cc3[n+](C)c2cc1N(C)C`, with 3.5% (active). Then `O=[N+]([O-])c1cccc(-c2nc3sccn3c2-c2ccnc(NCCCNS(=O)(=O)c3cccc(F)c3)n2)c1`, with -10.6% (active).

As to `Cc1ccc(Nc2nc(N)nc(Nc3ccc4ccccc4c3)n2)cc1`, the growth is 25.1%. In the case of `COc1ccc(C(=O)COc2ccc(/C=C3\Oc4ccc(Cl)cc4C3=O)cc2)cc1`, the growth was 98.8%. For the compound `O=C(/C=C/c1ccc(B(O)O)cc1)/C=C/c1ccc(B(O)O)cc1`, the growth is -86.7% (active).

For the compound `CNC(=O)c1cc(Oc2ccc3nc(NC(=O)Nc4ccc(CN5CCOCC5)c(C(F)(F)F)c4)sc3c2)ccn1`, the growth was 6.28% (active). The same measure for `C=C1C(=O)O[C@H]2[C@H]1CC/C(Cn1cc(Cn3ccc4cc(Cl)ccc43)nn1)=C\CC[C@@]1(C)O[C@@H]21`: 52%; for `Nc1ccc(N2CCOCC2)cc1`: 115%; for `CCCCCCCCCc1cc(CN2CCCCC2)c(O)c(CN2CCCCC2)c1`: 50.6%. Turning to `COc1ccc2nc3cc(Cl)ccc3c(N3CCN(c4nccc(Nc5ccccc5)n4)CC3)c2c1`, the growth is 63.1%. Then `COc1ccc(-c2nn(-c3ccccc3)cc2/C=C/C(=O)OCc2cn(-c3ccc(F)c(Cl)c3)nn2)cc1`, with 93.9%.

For `COc1ccc(C2CC(=O)Nc3c2c(C)nn3-c2nc3ccccc3[nH]2)cc1` (configuration not stated), the growth is 30.4%.

Take `COc1cc(NC(N)=NCC(C)(C)COc2ccc(C(F)(F)F)cc2)cnc1C#N`: the growth is 57.6%. Then `CSc1nc(NCCO)c(C#N)c(-c2cccc(N)c2)n1`, with 99.4%; and `COc1cccc(/C=C2/C(=O)N(Cc3ccco3)SC2=S)c1OC`, with 92.2%; and `COc1ccc2nc3cc(Cl)ccc3c(N3CCN(c4nccc(Nc5ccc(Cl)cc5)n4)CC3)c2c1`, with 62.3%. With `NCc1cn2cc(Cl)sc2n1`, the growth was 106%. Then `COc1ccc(/C=C/C(=O)c2ccc(NC(=O)c3cc4cc5ccccc5nc4s3)cc2)cc1OC`, with 76.3%; and `CC(=O)N1CC(Nc2ccc(OC(F)(F)F)cc2)=CC1=O`, with 23.3%; and `COc1ccc(/C=N\NC(=O)CN2CCN(c3cc4c(cc3F)c(=O)c(C(=O)N/N=C/c3ccc(OC)cc3)cn4C3CC3)CC2)cc1`, with 89.8%. The same measure for `CN(C)c1ccc(/C=C\C2=[N+](C)c3ccccc3C2(C)C)cc1`: -21.1% (active); for `COc1nc2c(cc1S(=O)(=O)c1ccccc1)CCc1c-2cnn1-c1ccc(Cl)cc1`: 109%. Then `CC1=C(NCCN2CCCC2)C(=O)c2c(OCc3ccc(F)c(Cl)c3)cccc2C1=O`, with 79.7%.

`CN1CCN(Cc2ccc(NC(=O)c3cncc(C#Cc4cnc(N)c5cccnc45)c3)cc2C(F)(F)F)CC1`: the growth is 8.81% (active). The same measure for `C/C(=C(/c1ccc(O)cc1)c1ccc(OCCN2CCCC2)cc1)c1ccccc1`: 51.6%; for `c1ccc2sc(SCCCn3ccnc3)nc2c1`: 97.8%. The same measure for `COC(=O)C12C3C(=O)N(c4ccc(OC)cc4)C(=O)C3C(c3cn(-c4ccccc4)nc3C)N1[C@H](c1cn(-c3ccccc3)nc1C)[C@@H]1C(=O)N(c3ccc(OC)cc3)C(=O)[C@@H]12` (some centres not stated): 106%; for `CCc1ccc(C(c2ccc(CC)cc2)C(Cl)(Cl)CCl)cc1`: 103%; for `CCOC(=O)C(=Cc1ccccc1F)C(=O)OCC`: 84.7%. Then `CCN(CC)CCCNc1cc(OC)cc2nc3cc(Cl)ccc3nc12`, with -51.4% (active). Take `O=C(/C=C/c1cc2ccccc2[nH]c1=O)/C=C/c1cc2ccccc2[nH]c1=O`: the growth was -83.7% (active). The same measure for `Cc1cc(-c2nc3ccccc3s2)ccc1NC(=O)COc1ccc(Cl)cc1`: 118%; for `COc1cc(OC)c(/C=C/S(=O)(=O)Cc2cnc(OC)c(N)c2)c(OC)c1`: 9.75% (active). Then `COc1ccc(/C=C2\N=C3Sc4cc(Cl)ccc4C(=O)N3C2=O)cc1`, with 104%; and `O=C([C@@H](COCc1ccccc1)N1C(=O)[C@@H](N2C(=O)OC[C@@H]2c2ccccc2)[C@H]1/C=C/c1ccccc1)N1CCC(CCN2CCCCC2)CC1`, with 97.1%.

Source of the values: PubChem BioAssay (NCI).
